Laboratory results published in PubChem BioAssay AID1159580 (chemical genetic matrix, 2015).
Values joined by “and” are separate entries in the source; they are usually repeats but may differ in a detail not shown here. Equal values may be shown once. The campaign covered roughly 5,500 compounds. About 2,000 (36%) were called active. Roughly 18% stayed inconclusive and do not appear here. Cut-off read from the data, not from the text of the source: active = normalized growth mostly below about 0.91 (no sharp cut-off); inconclusive = no clear call, values can overlap the other calls; inactive = mostly above about 0.92. This is one part of the list.

Experiment: chemical genetic growth profiling, strain panel (AID 1159580);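 note: tested at 20 µM; growth read once vehicle control cultures reached saturation at 30 °C; 1 = growth at the plate median or of vehicle wells; lower values mean less growth of the strain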
Conditions: growth OD

Measured: normalized growth

CN/C(=C\[N+](=O)[O-])NCCSCc1ccc(CN(C)C)o1
inactive: S. cerevisiae deletion strains, locus YKL009W, strain mrt4, stronger effect = lower value 1.02 | S. cerevisiae deletion strains, locus YKL068W, stronger effect = lower value 0.999 | S. cerevisiae deletion strains, locus YKL085W, strain MDH1 (second series), stronger effect = lower value 1.01 | S. cerevisiae deletion strains, locus YKL085W, strain MDH1, stronger effect = lower value 1.01 | S. cerevisiae deletion strains, locus YKL160W, strain elf1, stronger effect = lower value 0.988 | S. cerevisiae deletion strains, locus YKL190W, strain CNB1, stronger effect = lower value 1.01 | S. cerevisiae deletion strains, locus YKR001C, strain vps1, stronger effect = lower value 0.993 | S. cerevisiae deletion strains, locus YKR026C, strain gcn3, stronger effect = lower value 1 | S. cerevisiae deletion strains, locus YKR091W, strain srl3, stronger effect = lower value 0.988 | S. cerevisiae deletion strains, locus YLL001W, strain dnm1, stronger effect = lower value 0.989 | S. cerevisiae deletion strains, locus YLL026W, stronger effect = lower value 0.992 | S. cerevisiae deletion strains, locus YLL041C, strain sdh2, stronger effect = lower value 0.979 | S. cerevisiae deletion strains, locus YLR027C, strain aat2, stronger effect = lower value 0.989 | S. cerevisiae deletion strains, locus YLR039C, strain RIC1, stronger effect = lower value 1.05 | S. cerevisiae deletion strains, locus YLR058C, strain SHM2, stronger effect = lower value 1.03 | S. cerevisiae deletion strains, locus YLR102C, strain apc9, stronger effect = lower value 0.977 | S. cerevisiae deletion strains, locus YLR113W, strain HOG1, stronger effect = lower value 0.996 | S. cerevisiae deletion strains, locus YLR221C, strain rsa3, stronger effect = lower value 0.993 | S. cerevisiae deletion strains, locus YLR258W, strain gsy2, stronger effect = lower value 0.99 | S. cerevisiae deletion strains, locus YLR262C, strain YPT6 (second series), stronger effect = lower value 0.972 | S. cerevisiae deletion strains, locus YLR262C, strain YPT6, stronger effect = lower value 1.11 | S. cerevisiae deletion strains, locus YLR268W, strain sec22, stronger effect = lower value 0.997 | S. cerevisiae deletion strains, locus YLR320W, strain mms22, stronger effect = lower value 0.99 | S. cerevisiae deletion strains, locus YLR330W, strain CHS5, stronger effect = lower value 1.01 | S. cerevisiae deletion strains, locus YLR342W, strain FKS1 (second series), stronger effect = lower value 1.01 | S. cerevisiae deletion strains, locus YLR342W, strain FKS1, stronger effect = lower value 0.969 | S. cerevisiae deletion strains, locus YLR357W, strain rsc2, stronger effect = lower value 0.908 | S. cerevisiae deletion strains, locus YLR370C, strain arc18, stronger effect = lower value 0.982 | S. cerevisiae deletion strains, locus YLR371W, strain rom2, stronger effect = lower value 0.983 | S. cerevisiae deletion strains, locus YLR384C, strain iki3, stronger effect = lower value 0.989 | S. cerevisiae deletion strains, locus YLR418C, strain cdc73, stronger effect = lower value 0.994 | S. cerevisiae deletion strains, locus YML016C, strain PPZ1, stronger effect = lower value 1.02 | S. cerevisiae deletion strains, locus YML032C, strain rad52, stronger effect = lower value 0.977 | S. cerevisiae deletion strains, locus YML120C, strain ndi1, stronger effect = lower value 0.981 | S. cerevisiae deletion strains, locus YML124C, strain tub3, stronger effect = lower value 0.991 | S. cerevisiae deletion strains, locus YMR058W, strain fet3, stronger effect = lower value 0.979 | S. cerevisiae deletion strains, locus YMR078C, strain ctf18, stronger effect = lower value 0.987 | S. cerevisiae deletion strains, locus YMR125W, strain sto1, stronger effect = lower value 0.982 | S. cerevisiae deletion strains, locus YMR129W, stronger effect = lower value 0.995 | S. cerevisiae deletion strains, locus YMR205C, strain PFK2, stronger effect = lower value 0.976 | S. cerevisiae deletion strains, locus YMR223W, strain ubp8, stronger effect = lower value 0.996 | S. cerevisiae deletion strains, locus YMR231W, strain pep5, stronger effect = lower value 0.997 | S. cerevisiae deletion strains, locus YMR263W, strain SAP30, stronger effect = lower value 1.04 and 1 | S. cerevisiae deletion strains, locus YMR307W, strain GAS1, stronger effect = lower value 1.07 and 1.03 | S. cerevisiae deletion strains, locus YNL067W, strain RPL9B, stronger effect = lower value 1.04 | S. cerevisiae deletion strains, locus YNL071W, strain lat1, stronger effect = lower value 0.987 | S. cerevisiae deletion strains, locus YNL128W, strain TEP1, stronger effect = lower value 1.02 | S. cerevisiae deletion strains, locus YNL153C, strain GIM3, stronger effect = lower value 1.01 | S. cerevisiae deletion strains, locus YNL175C, strain NOP13, stronger effect = lower value 0.997 | S. cerevisiae deletion strains, locus YNL183C, strain NPR1, stronger effect = lower value 0.944 | S. cerevisiae deletion strains, locus YNL197C, strain WHI3, stronger effect = lower value 1.01 | S. cerevisiae deletion strains, locus YNL209W, strain ssb2, stronger effect = lower value 0.994 | S. cerevisiae deletion strains, locus YNL224C, strain SQS1, stronger effect = lower value 0.998 | S. cerevisiae deletion strains, locus YNL233W, strain BNI4, stronger effect = lower value 1.03 | S. cerevisiae deletion strains, locus YNL248C, strain rpa49, stronger effect = lower value 0.98 | S. cerevisiae deletion strains, locus YNL250W, strain rad50, stronger effect = lower value 0.982 | S. cerevisiae deletion strains, locus YNL271C, strain bni1, stronger effect = lower value 0.974 | S. cerevisiae deletion strains, locus YNL298W, strain CLA4, stronger effect = lower value 1 | S. cerevisiae deletion strains, locus YNL307C, strain MCK1, stronger effect = lower value 0.986 | S. cerevisiae deletion strains, locus YNL322C, strain KRE1 (second series), stronger effect = lower value 0.96 | S. cerevisiae deletion strains, locus YNL322C, strain KRE1, stronger effect = lower value 1.01 | S. cerevisiae deletion strains, locus YNR049C, strain mso1, stronger effect = lower value 0.988 | S. cerevisiae deletion strains, locus YNR052C, strain pop2, stronger effect = lower value 0.984 | S. cerevisiae deletion strains, locus YOL006C, strain TOP1, stronger effect = lower value 1.13 | S. cerevisiae deletion strains, locus YOL012C, strain htz1 1.11 | S. cerevisiae deletion strains, locus YOL147C, strain pex11, stronger effect = lower value 0.99 | S. cerevisiae deletion strains, locus YOR001W, strain rrp6, stronger effect = lower value 0.982 | S. cerevisiae deletion strains, locus YOR061W, strain CKA2, stronger effect = lower value 1.02 | S. cerevisiae deletion strains, locus YOR069W, strain VPS5, stronger effect = lower value 1.02 | S. cerevisiae deletion strains, locus YOR070C, strain gyp1, stronger effect = lower value 0.989 | S. cerevisiae deletion strains, locus YOR080W, strain dia2, stronger effect = lower value 0.99 | S. cerevisiae deletion strains, locus YOR083W, strain WHI5 (second series), stronger effect = lower value 1.02 | S. cerevisiae deletion strains, locus YOR083W, strain WHI5, stronger effect = lower value 0.982 | S. cerevisiae deletion strains, locus YOR106W, strain vam3, stronger effect = lower value 0.999 | S. cerevisiae deletion strains, locus YOR136W, strain idh2, stronger effect = lower value 0.982 | S. cerevisiae deletion strains, locus YOR144C, strain elg1, stronger effect = lower value 0.992 | S. cerevisiae deletion strains, locus YOR184W, strain ser1, stronger effect = lower value 0.994 | S. cerevisiae deletion strains, locus YOR231W, strain MKK1, stronger effect = lower value 0.99 | S. cerevisiae deletion strains, locus YOR265W, strain rbl2, stronger effect = lower value 0.974 | S. cerevisiae deletion strains, locus YOR270C, strain vph1, stronger effect = lower value 1 | S. cerevisiae deletion strains, locus YOR290C, strain snf2, stronger effect = lower value 0.996 | S. cerevisiae deletion strains, locus YOR316C, strain cot1, stronger effect = lower value 0.985 | S. cerevisiae deletion strains, locus YPL051W, strain arl3, stronger effect = lower value 1 | S. cerevisiae deletion strains, locus YPL055C, strain LGE1, stronger effect = lower value 0.991 | S. cerevisiae deletion strains, locus YPL078C, strain atp4, stronger effect = lower value 0.982 | S. cerevisiae deletion strains, locus YPL106C, strain sse1, stronger effect = lower value 0.956 | S. cerevisiae deletion strains, locus YPL240C, strain hsp82, stronger effect = lower value 0.99 | S. cerevisiae deletion strains, locus YPL241C, strain CIN2, stronger effect = lower value 1 | S. cerevisiae deletion strains, locus YPL256C, strain CLN2, stronger effect = lower value 0.968 | S. cerevisiae deletion strains, locus YPR119W, strain clb2, stronger effect = lower value 0.988 | S. cerevisiae deletion strains, locus YPR141C, strain kar3, stronger effect = lower value 0.995 | S. cerevisiae deletion strains, locus YPR163C, strain tif3, stronger effect = lower value 0.993 | S. cerevisiae deletion strains, locus YPR167C, strain met16, stronger effect = lower value 0.98 | S. cerevisiae deletion strains, strain wtn01, stronger effect = lower value 0.987 | S. cerevisiae strains, strain wild type, stronger effect = lower value 1.02
